This is part of a sample that, as a whole, favours compounds with a hit. Of some 79,000 tested, about 15% had one in any assay. Rule as the data show it: active = growth inhibition above about 70%; inactive = the rest.
Legend:
[1] = NCI Yeast Anticancer Drug Screen. Data for the rad50 strain (AID 155);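 also: 0% = growth of vehicle-only cultures of the same strain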; settings: S. cerevisiae rad50 strain growth inhibition; at 50.0 µM; hits give high values
Method in brief: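 Cells are treated with compound, grown, and their growth is then scored against vehicle-only cultures of the same repair-deficient yeast strain.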

[2] = NCI Yeast Anticancer Drug Screen. Data for the mec2-1 strain (AID 157); settings: S. cerevisiae mec2-1 strain, at 50.0 µM, hits give high values
Method in brief: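 Test agents were screened against the mec2-1 yeast strain, with defined DNA repair or cell cycle alteration. Growth was scored as inhibition against vehicle-only controls.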

[3] = NCI Yeast Anticancer Drug Screen. Data for the sgs1 mgt1 strain (AID 161);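 also: 0% = growth of cultures given vehicle only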; settings: S. cerevisiae sgs1 mgt1 strain, at 50.0 µM, hits give high values
Method in brief: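 Genetically altered yeast, compound exposure, growth inhibition relative to vehicle.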

[4] = NCI Yeast Anticancer Drug Screen. Data for the cln2 rad14 strain (AID 165);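 also: 0% = growth equal to vehicle treated cultures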; settings: S. cerevisiae cln2 rad14 strain, at 50.0 µM, hits give high values
Method in brief: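 Growth of compound-exposed yeast (cln2 rad14 genotype) measured and expressed as inhibition relative to vehicle.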

[5] = NCI Yeast Anticancer Drug Screen. Data for the bub3 strain (AID 167); settings: S. cerevisiae bub3 mutant strain, at 50.0 µM, hits give high values
Method in brief: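 Part of a panel of yeast mutants defective in DNA damage repair or cell cycle regulation. Each strain is grown with compound, and inhibition is calculated relative to solvent-treated cultures.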

[6] = NCI Yeast Anticancer Drug Screen. Data for the mlh1 rad18 strain (AID 175); settings: S. cerevisiae mlh1 rad18 strain growth inhibition; at 50.0 µM; hits give high values
Method in brief: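 In this whole-cell yeast screen, a strain with altered DNA damage repair is challenged with compound, and its growth is measured against matched vehicle-treated controls.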

Measured: growth inhibition

CC(=O)NN(C)C(C)=O
inactive: [1] 6% | [2] 27.3% | [3] -4.2% | [4] 12.4% | [5] 15.9% | [6] 10.5%

O=C(O)CCc1c[nH]c(=S)[nH]1
inactive: [1] 10% | [2] 3.75% | [3] -5.85% | [4] -11.6% | [5] -1.7% | [6] -1.7%

COc1ccc(C(=O)CCN(C)C)c2ccccc12
inactive: [1] -9.1% | [2] -19.8% | [3] -17.1% | [4] 9.7% | [5] -20.3% | [6] 17.5%

Cc1cc2c(=O)c3ccccc3oc2c(C(=O)O)c1C
inactive: [1] -6.75% | [2] -6.25% | [3] -50.6% | [4] 12% | [5] -1.9% | [6] -4.15%

CSc1nc(N)c(NS(=O)(=O)c2ccc(NC(C)=O)cc2)c(=O)[nH]1
inactive: [1] 5.85% | [2] 1.8% | [3] 9.05% | [4] -12.7% | [5] 2.45% | [6] 15.4%

CC1CS(=O)(=O)CC(C)S1(=O)=O (stereo unspecified)
inactive: [1] -8.6% | [2] -1.55% | [3] -5.95% | [4] -4.3% | [5] 14.7% | [6] -7.05%

O=Cc1ccc(-c2ccc([N+](=O)[O-])cc2)o1
inactive: [1] 3.7% | [2] 9% | [3] -9.5% | [4] -7.8% | [5] -0.3% | [6] 3.6%

Nc1nc2nc(N=Nc3ccccc3)[nH]c2c(=O)[nH]1
inactive: [1] 21.5% | [2] -1.9% | [3] 8.3% | [4] 9.25% | [5] 5.45% | [6] 8.9%

C=C(C)C(=O)OC1C/C(CO)=C\C(O)C/C(C)=C/C2OC(=O)C(=C)C21 (stereo unspecified)
inactive: [1] 55% | [2] 31.1% | [3] 33.7% | [4] 48% | [5] 41.5% | [6] -46.7%

CC1(CCOCc2ccccc2)NC(=O)NC1=O (stereo unspecified)
inactive: [1] -32.2% | [2] -8.4% | [3] -44.4% | [4] -33% | [5] -13.2% | [6] -19.9%

O=C1OC(=O)C2=C1CCC2
inactive: [1] -5% | [2] -14.1% | [3] -20.4% | [4] 13.3% | [5] 3.85% | [6] -12.4%

CC(C)CCC[C@@H](C)[C@H]1CC[C@H]2[C@@H]3C[C@@H](O)[C@@]4(O)C[C@@H](O)CC[C@]4(C)[C@H]3CC[C@]12C
inactive: [1] 27.6% | [2] 8.65% | [3] 14.1% | [4] -12.4% | [5] -7.25% | [6] 19.5%

COC(OC)c1cccc2c1C(=O)CCC1(O)c3ccccc3C1C2 (stereo unspecified)
inactive: [1] -8.55% | [2] -6.65% | [3] -38.9% | [4] -0.4% | [5] -30.1% | [6] -30.9%

Nc1ccc([N+](=O)[O-])c(Cl)c1
inactive: [1] 5.35% | [2] -8.3% | [3] -11% | [4] -18.1% | [5] -13.1% | [6] 13.3%

O/N=C1\c2ccccc2-c2cccc(I)c21
inactive: [1] 23.4% | [2] -5.25% | [3] 7.8% | [4] 1.5% | [5] 1.1% | [6] 5.5%

COC1/C=C/OC2(C)Oc3c(C)c(O)c4c(O)c(c(C5SCCS5)c(O)c4c3C2=O)NC(=O)/C(C)=C\C=C\C(C)C(O)C(C)C(O)C(C)C(O)C1C (stereo unspecified)
inactive: [1] 5.15% | [2] 19.1% | [3] -10.8% | [4] 4.85% | [5] 0% | [6] 36.9%

O=S(=O)(Nc1cccc(C2=NCCN2)c1)c1cccc2c(S(=O)(=O)Nc3cccc(C4=NCCN4)c3)cccc12
inactive: [1] -9.6% | [2] -25.9% | [3] -30.1% | [4] -19% | [5] -12.2% | [6] -22.1%

O=C1c2ccccc2C(=O)c2c3c(cc([N+](=O)[O-])c21)OCO3
inactive: [1] -18.2% | [2] 12.1% | [3] 9.05% | [4] 25.7% | [5] -3% | [6] -9.75%

COC(=O)C1C(=O)C2OC1C1OC(C)(C)OC21 (stereo unspecified)
inactive: [1] 7.75% | [2] -12.1% | [3] -12.1% | [4] -52.4% | [5] 1.7% | [6] -0.95%

Oc1ccc(CN=Cc2ccccc2)cc1
inactive: [1] 0.05% | [2] 3.3% | [3] -7.05% | [4] -14.9% | [5] -15.6% | [6] -10.1%

CCCCCCC(Br)CCCC (stereo unspecified)
inactive: [1] 15.6% | [2] -8.85% | [3] 14% | [4] -15.2% | [5] -7.75% | [6] -4.9%

O=C1CCc2ccccc21
inactive: [1] -26.6% | [2] -10.5% | [3] -15% | [4] 15.1% | [5] 3.25% | [6] 7.75%

Cc1ncn(-c2ccccc2)c(=O)c1N=Cc1ccccc1
inactive: [1] -13.7% | [2] -17.1% | [3] -32.2% | [4] -8.85% | [5] -19.7% | [6] -10.3%

Cn1c2cc(Cl)c(Cl)cc2nc2cc3c(cc21)c(Cl)c(=O)c1cc2cc(Cl)c(Cl)cc2cc13
inactive: [1] 31.8% | [2] 8.65% | [3] 11.3% | [4] 25.9% | [5] -2.85% | [6] 20.3%

CCCN1C(=O)CN(S(=O)(=O)c2ccc(Cl)cc2)C1=O
inactive: [1] -1.1% | [2] 4.05% | [3] 3.6% | [4] -8% | [5] -1.25% | [6] -46.9%

COC(=O)CC1(O)C=C(C)C(=O)c2ccccc21 (stereo unspecified)
inactive: [1] 4.9% | [2] -5.7% | [3] -19.2% | [4] -19% | [5] 25.2% | [6] -11.2%

NC(=O)C1CC(O)CC(C(N)=O)O1 (stereo unspecified)
inactive: [1] -6.75% | [2] 8.3% | [3] -9.55% | [4] 3.4% | [5] -2.35% | [6] -23.9%

COc1cc(CNc2cnc3cc(N)ccc3n2)cc(OC)c1OC
inactive: [1] -32.5% | [2] -26.8% | [3] -66.3% | [4] -18% | [5] -21.7% | [6] -30.6%

Cc1cc(N(CCC#N)CCC#N)ccc1/C=C1N=C(/C=C\c2ccccc2)N(NC(=O)CC(=O)Nc2ccccc2Cl)C\1=O
inactive: [1] 14.6% | [2] -0.8% | [3] 1.55% | [4] 11.3% | [5] 2.8% | [6] 5.05%

COC(=O)CCc1cccnc1/C=N/O
inactive: [1] -26.9% | [2] -31.8% | [3] -11.8% | [4] 4.7% | [5] -11.7% | [6] -17.4%

c1csc(CNc2cccc3ccccc23)c1
inactive: [1] 54.5% | [2] 25% | [3] 31.6% | [4] -22.1% | [5] 13.6% | [6] 28%

CC1(C)OC2COC3OC(C)(C)OC3(CO)C2O1 (stereo unspecified)
inactive: [1] -1.7% | [2] -17.8% | [3] -6.1% | [4] -4.9% | [5] 20.5% | [6] 5.15%

CCCCCCCCCCCCCCCCc1c(C)ncn(C)c1=O
inactive: [1] -13.9% | [2] 2% | [3] 5.4% | [4] -8.15% | [5] -9.2% | [6] -49%

O=C1NC(=O)C(=O)N1
inactive: [1] 25.8% | [2] 13.4% | [3] 8.65% | [4] 16.4% | [5] 27.8% | [6] -1.8%

CCCc1cc(=O)oc2c3c(c4c(c12)OC(C)(C)CC4)O[C@H](C)C(C)[C@@H]3O (stereo partly specified)
inactive: [1] 9.9% | [2] 7.45% | [3] 22.1% | [4] -11.3% | [5] 2.85% | [6] -10.6%

CCN(CC)C(=S)N1C(=O)C2C3CCC(O3)C2C1=O (stereo unspecified)
inactive: [1] 19.1% | [2] 11.9% | [3] 13.2% | [4] 6.75% | [5] 28.2% | [6] -11.2%

O=[N+]([O-])c1cc(Cl)cc2c1nc(NCCCO)c1ccccc12
inactive: [1] -0.8% | [2] 7.35% | [3] -0.3% | [4] -7.95% | [5] -7.65% | [6] 27.9%

CCCNc1ccc2c(c1)C(=O)c1ccccc1-2
inactive: [1] -3.5% | [2] -1.1% | [3] -0.15% | [4] -6.2% | [5] -0.65% | [6] -1.8%

O=C(O)c1c[nH]c2c(Cl)cccc2c1=O
inactive: [1] 18.9% | [2] -16.4% | [3] 4.3% | [4] 10.8% | [5] 18.4% | [6] 14.4%

CCOC(=O)C1=C(O)CSC1=Nc1ccccc1
inactive: [1] -16.3% | [2] 5.6% | [3] -12.8% | [4] -9.3% | [5] -1.7% | [6] 22.9%

CSc1nc(N)c(NS(=O)(=O)c2ccccc2)c(=O)[nH]1
inactive: [1] -10.6% | [2] -18.1% | [3] -17.6% | [4] -2.9% | [5] 6.95% | [6] 6.05%
